Assay results as given in PubChem BioAssay AID602233 (National Center for Advancing Translational Sciences (NCATS), 2012).
Out of some 380,000 compounds screened, about 170 (0.045%) were called active. Where a call stands in place of a potency, no number is given. Calls follow the shape of the dose curve; as a rule, active = well fitted inhibition curve with a large enough effect; inconclusive = small, poorly fitted or top-dose-only effect; inactive = no such curve, though single readings can be large or run the other way. For the sample, actives were picked, then their nearest neighbours and some compounds at random.

These compounds were tested against Phosphoglycerate kinase, glycosomal (Trypanosoma brucei brucei) (UniProt P07378) (assay: qHTS Assay to Find Inhibitors of Phosphoglycerate Kinase). Conditions: PGK/GAPDH coupled, Kinase-Glo luminescence, 60 min; series mostly up to 57.5 µM.
Outline: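 Luminescent ATP detection (Kinase-Glo Plus) follows a 60-minute room-temperature incubation, with wells lacking PGK as controls. Buffer: 100 mM TEA (pH 7.6), 5 mM MgCl2, 0.01% Tween-20. Coupling enzyme GAPDH (100 nM final) supplies unstable 1,3-BPG in-well.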
Also: nearly all actives have a fitted effect of over 60% in size.
Potency is read from the fitted curve at half-maximal effect.

Sequence of Phosphoglycerate kinase, glycosomal (Trypanosoma brucei brucei) (P07378 whole entry, looked up): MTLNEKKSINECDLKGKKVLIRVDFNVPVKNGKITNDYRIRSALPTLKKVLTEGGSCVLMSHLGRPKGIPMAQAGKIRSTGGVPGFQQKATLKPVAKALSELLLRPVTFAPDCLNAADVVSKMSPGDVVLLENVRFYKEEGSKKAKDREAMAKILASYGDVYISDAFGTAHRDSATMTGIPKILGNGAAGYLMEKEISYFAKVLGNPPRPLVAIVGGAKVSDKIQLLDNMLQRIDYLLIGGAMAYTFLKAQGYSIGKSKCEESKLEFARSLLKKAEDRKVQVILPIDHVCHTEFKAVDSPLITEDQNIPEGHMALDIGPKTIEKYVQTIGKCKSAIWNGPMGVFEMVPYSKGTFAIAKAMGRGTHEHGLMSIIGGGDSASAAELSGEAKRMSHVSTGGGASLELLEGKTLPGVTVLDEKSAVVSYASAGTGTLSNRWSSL

SMILES | Potency
COc1cc(C(CC(=O)NCCC(C)C)N2Cc3ccccc3C2=O)cc(OC)c1OC (stereo unspecified) | inactive
Fc1ccc(-c2nn(-c3ccccc3Cl)c3c2cnc2ccccc23)cc1 | inactive
NC(=O)[C@H]1CC2(CC(c3cccc(NC(=O)[C@H]4CCC(=O)N4)c3)=NO2)CN1C(=O)c1ccccc1C(=O)c1ccccc1 (stereo partly specified) | inactive
C/C=C(\C)C(=O)N1CC2(CC(c3cccc(NC(=O)CCCCC)c3)=NO2)C[C@@H]1C(N)=O (stereo partly specified) | inactive
O=C(NCc1ccc(Cl)cc1)c1ccc2c(c1)nnn2C1CCCC1 | inactive
CCn1c2ccccc2c2nnc(SCC(=O)O)nc21 | inactive
Cc1ccc(CN2C(=O)SC(Nc3ccccc3)C2=O)cc1 (stereo unspecified) | inactive
O=C(C1CCCN(S(=O)(=O)c2cccc3nonc23)C1)N1CCN(c2ccccc2F)CC1 (stereo unspecified) | inactive
Oc1ccccc1-c1nc2ccc(Cl)cn2c1Nc1ccc2c(c1)OCCO2 | inactive
Cc1ccccc1CSc1nc(-c2ccccc2)nc2c1Cc1c(CO)cnc(C)c1O2 | inactive
COc1ccc(CNC(=O)COCc2cc(-c3cccs3)on2)cc1OC | inactive
COC(=O)c1ccccc1NC(=O)c1cc(-c2ccccc2O)no1 | inactive
NS(=O)(=O)c1ccc(NC(=O)C(=O)Nc2ccc3nc4n(c(=O)c3c2)CCCCC4)cc1 | inactive
CC(C)(C)c1ccc(OCC(=O)N2CCC(c3nc4ccccc4s3)CC2)cc1 | inactive
COc1cc(Nc2nc(-c3ccc(OC)c(OC)c3)nc3ccccc23)cc(OC)c1 | inactive
CC(C)c1ccc(NC(=O)CN(C)S(=O)(=O)c2ccc3c(c2)c(=O)n(C)c(=O)n3C)cc1 | inactive
Cc1ccc(N(CC(=O)NCC(C)c2ccccc2)S(=O)(=O)N(C)C)cc1 (stereo unspecified) | inactive
Cc1ccc(C2CCN(C(=O)c3cnn(-c4ccccc4Cl)c3C3CCN(C(=O)OC(C)(C)C)CC3)C2)cc1 (stereo unspecified) | inactive
O=C(COc1ccc(Cl)cc1)N(Cc1ccco1)Cc1ccco1 | inactive
CCOc1ccc(NC(=O)Cn2cc(C(=O)c3ccc(C)cc3)c(=O)c3cc4c(cc32)OCCO4)cc1 | inactive
CCCC(=O)Nc1cc(C(=O)NCc2ccc(OC)cc2)ccc1S(=O)(=O)c1ccc(Cl)cc1 | inactive
CC(C)Cn1c(-c2ccc(S(=O)(=O)N3CCOCC3)cc2)csc1=Nc1cc(Cl)ccc1Cl | inactive
COc1ccc(SCc2cc(=O)c3ccc(C)c(C)c3[nH]2)cc1 | inactive

SMILES | Potency
Cn1c(=O)c2c(SCC(=O)N3CCc4ccccc43)nc(-c3ccc(Cl)cc3)nc2n(C)c1=O | inactive
C=C(C)C(=O)Nc1cccc(C2=NOC3(C2)C[C@H](C(N)=O)N(C(=O)C(c2ccccc2)c2ccccc2)C3)c1 (stereo partly specified) | 7.94 µM (active)
Cc1ccc2nc(-c3ccc(O)cc3)c(Nc3ccc4c(c3)OCO4)n2c1 | inactive
CC(C)Oc1ccc(CNC(=O)C2CCN(c3nc4ccccc4n(C)c3=O)CC2)cc1 | inactive
Cc1nn2c(=O)cc(COC(=O)c3cccc(NC(=O)COc4ccccc4Cl)c3)nc2s1 | inactive
CCCSc1nc2sc3c(c2c(=O)n1-c1cccc(Br)c1)CC(C)(C)OC3 | inactive
CCc1ccc(NC(=O)CCCc2nnc3n(CCCOC)c(=O)c4sccc4n23)cc1 | inactive
COC(=O)c1ccccc1NC(=O)C(Cc1ccccc1)N1Cc2ccccc2C1=O (stereo unspecified) | inactive
CC1=C(C(=O)OCC(C)C)C(c2ccc(OCc3ccccc3)cc2)N2C(=O)CCSC2=N1 (stereo unspecified) | inactive
Cc1ccc(-n2ncc3c(NCCCn4ccnc4)ncnc32)cc1Cl | inactive
Cc1nn(C(=O)c2c(F)cccc2F)c(C)c1S(=O)(=O)N1CCOCC1 | inactive
CCc1cccc(-n2nnc(-c3nsc(NC(=O)c4ccc(C)cc4)n3)c2C)c1 | inactive
O=C(c1cnn(-c2ccc(F)cc2)c1-n1cccc1)N1CCN(c2ccc(F)cc2)CC1 | inactive
CCc1nnc2c3ccccc3nc(N3CCN(c4ccc(C)cc4C)CC3)n12 | inactive
Cc1ccc(-c2onc(C)c2C)cc1S(=O)(=O)Nc1ccccn1 | inactive
COc1ccccc1C1C(C(=O)N2CCCCC2)=C(C)Nc2nc3ccccc3n21 (stereo unspecified) | inactive
CC(=O)c1ccc(NC(=O)c2nc(-c3ccc(C)cc3)n3c2CCCCC3)cc1 | inactive
CCOc1ccc(CCNC(=O)c2c(C)oc3ncn(C)c(=O)c23)cc1 | inactive
CCOC(=O)c1oc2ccc(S(=O)(=O)n3nc(-c4ccccc4OC)cc3N)cc2c1C | inactive
COc1ccccc1-c1noc(CSc2nnc(-c3ccccc3)n2-c2ccc(C)c(C)c2)n1 | inactive
COc1cccc(N2CCN(S(=O)(=O)c3cc(Br)cc4c3N(C(=O)C3CC3)CC4)CC2)c1 | inactive
CCOC(=O)C1CCCN(CC(=O)Nc2cc(C)c3c(=O)oc4ccccc4c3n2)C1 (stereo unspecified) | inactive
O=C(NCc1ccc(F)cc1)c1ccc(Cn2c(SCc3ccc(F)cc3)nc3cccnc32)cc1 | inactive
